# PubChem BioAssay (NCATS)
# Values without a mark were called inactive. Results filed as inconclusive are left out. Where a call stands in place of a potency, no number is given. The source made the active and inactive calls. The call rests on the fitted dose curve; in most records, active means well fitted curve in the direction sought with a large enough effect; inconclusive means small, poorly fitted or top-dose-only effect, or another doubt; inactive means no such curve, though single readings can be large; an effect the other way counts as inactive or inconclusive.
# Legend:
# [1] = Primary redox qHTS assay for identification of artifact compounds. (AID 1845223); details: Amplex Red/HRP redox cycling with DTT, fluorescence; series mostly up to 53.8 µM
# Summary of the method: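 Redox-cycling detection via DTT (250 uM final) oxidation coupled to Amplex Red (25 uM)/HRP (250 mU/mL) in HBSS. 15 min preincubation plus 30 min after DTT, room temperature. Ex/Em 525/598 nm; 4-parameter Hill fit against DMSO and 10 uM DA3003.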
# [2] = target: Cytochrome P450 2D6 (Homo sapiens) (UniProt P10635); experiment: qHTS for inhibitors of CYP2D6 against the NCATS DSHEA and TCM libraries (AID 1919972); details: CYP2D6 enzymatic inhibition, luminescence qHTS; series mostly up to 34.1 µM
# Summary of the method: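 qHTS, concentration–response format with most substances from 19.5 nM. CYP2D6 + pro-luciferin substrate, 15 min with compound, then 1x NADPH regen, 30–45 min RT dark. Glo detection 30 min, luminescence. Quinidine control.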
# [3] = target: Cytochrome P450 2C9 (Homo sapiens) (UniProt P11712); experiment: qHTS for inhibitors of CYP2C9 against the NCATS DSHEA and TCM libraries (AID 1919973); details: recombinant CYP2C9 enzyme activity, luminescence; series mostly up to 34.1 µM; further: potency means the concentration at half of the fitted maximal effect
# Summary of the method: (§1)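 Substances were tested against enzyme with a pro-luciferin substrate; minus-enzyme wells served as background. After NADPH-initiated oxidation (30-45 min, RT), light was generated with P450-Glo reagent.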
# [4] = KB-3-1 P-gp reporter qHTS against the NCATS DSHEA and TCM libraries (AID 1919975); details: KB-3-1 parental cells, CellTiter-Glo luminescence viability, 72 h; series mostly up to 26.1 µM
# Summary of the method: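 Cell viability qHTS: 500 KB-3-1 cells/well, substances in titration, ~72 h, 37C; luminescent CellTiter-Glo read.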
# [5] = qHTS Counterscreen for compound interference against the NCATS DSHEA and TCM libraries (AID 1919978); details: firefly luciferase detection reagent interference, luminescence;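 further: compounds preincubated with 1 µM D-luciferin or buffer before detection reagent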
# Summary of the method: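 Interference check: test samples were incubated with D-luciferin (final 1 uM) or buffer only for 15 min, room temperature, in a qHTS titration up to 39.8 uM, then developed with detection reagent and read by luminescence.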
# [6] = Dual reporter qHTS for agonist of Pregnane X Receptor (hPXR) against the NCATS DSHEA and TCM libraries: Fluorescence readout (AID 1920058); details: PXR dual reporter cells; series mostly up to 40 µM
# Summary of the method: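 Fluorescence read-out for cell viability: CellTiter-Fluor, 1 h at 37 °C, Ex/Em 405/540 nm. This followed ~24 h treatment of hPXR-Luc HepG2 cells with substances in agonist mode.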
# [7] = target: Cytochrome P450 3A4 (Homo sapiens) (UniProt P08684); experiment: qHTS for inhibitors of CYP3A4 against the NCATS DSHEA and TCM libraries (AID 1919971); details: recombinant CYP3A4 enzyme activity, luminescence qHTS; series mostly up to 34.1 µM;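 further: inhibition lowers luminescence from luciferin made by CYP3A4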
# Summary of the method: as §1
# [8] = target: Cytochrome P450 2C19 (Homo sapiens) (UniProt P33261); experiment: qHTS for inhibitors of CYP2C19 against the NCATS DSHEA and TCM libraries (AID 1919974); details: CYP2C19 enzyme inhibition, luminescence qHTS; series mostly up to 34.1 µM;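 further: luminescence from luciferin released by CYP2C19 oxidation of a pro-luciferin substrate; potency means the concentration at half of the fitted maximal effect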
# Summary of the method: as §1
# [9] = target: Nuclear receptor subfamily 1 group I member 2 (Homo sapiens) (UniProt O75469); experiment: Dual reporter qHTS for agonist of Pregnane X Receptor (hPXR) against the NCATS DSHEA and TCM libraries: Luminescence readout (AID 1920059); details: hPXR dual reporter cells, luciferase luminescence agonist; series mostly up to 40 µM
# Summary of the method: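 hPXR-LucHepG2 cells in phenol red-free DMEM with 5% charcoal-stripped FBS, 2000 cells/well, attached 5 h, then exposed 24 h at 37C to compounds; rifampicin as positive agonist control (2.8 nM–92 uM). Luciferase luminescence read.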
# Cytochrome P450 2D6 (Homo sapiens), sequence (P10635 whole entry, looked up): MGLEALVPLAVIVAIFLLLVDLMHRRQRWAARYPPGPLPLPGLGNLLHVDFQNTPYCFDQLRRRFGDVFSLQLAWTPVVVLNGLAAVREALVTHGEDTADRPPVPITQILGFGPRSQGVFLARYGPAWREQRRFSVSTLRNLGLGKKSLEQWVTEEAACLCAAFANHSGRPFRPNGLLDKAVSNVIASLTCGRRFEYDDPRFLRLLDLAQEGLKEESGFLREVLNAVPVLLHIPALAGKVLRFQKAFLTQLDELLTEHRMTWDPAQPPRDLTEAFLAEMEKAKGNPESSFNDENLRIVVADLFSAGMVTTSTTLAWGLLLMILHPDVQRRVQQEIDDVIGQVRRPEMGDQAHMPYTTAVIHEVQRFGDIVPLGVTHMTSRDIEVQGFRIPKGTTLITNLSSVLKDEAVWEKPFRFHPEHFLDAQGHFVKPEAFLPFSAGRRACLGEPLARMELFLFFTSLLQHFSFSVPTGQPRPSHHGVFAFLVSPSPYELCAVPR
# Nuclear receptor subfamily 1 group I member 2 (Homo sapiens), sequence (O75469 whole entry, looked up): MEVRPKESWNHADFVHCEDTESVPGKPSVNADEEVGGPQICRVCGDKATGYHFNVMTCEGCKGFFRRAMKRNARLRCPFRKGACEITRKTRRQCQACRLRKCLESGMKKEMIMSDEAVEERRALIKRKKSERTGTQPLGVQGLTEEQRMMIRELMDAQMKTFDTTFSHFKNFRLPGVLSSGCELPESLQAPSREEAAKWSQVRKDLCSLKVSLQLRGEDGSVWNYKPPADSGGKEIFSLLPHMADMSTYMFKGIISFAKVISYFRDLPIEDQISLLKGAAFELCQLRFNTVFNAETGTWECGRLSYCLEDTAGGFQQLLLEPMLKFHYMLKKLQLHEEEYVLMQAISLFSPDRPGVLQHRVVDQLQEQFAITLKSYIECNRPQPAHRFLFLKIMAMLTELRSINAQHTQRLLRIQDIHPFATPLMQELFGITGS
# Cytochrome P450 2C9 (Homo sapiens), sequence (P11712 whole entry, looked up): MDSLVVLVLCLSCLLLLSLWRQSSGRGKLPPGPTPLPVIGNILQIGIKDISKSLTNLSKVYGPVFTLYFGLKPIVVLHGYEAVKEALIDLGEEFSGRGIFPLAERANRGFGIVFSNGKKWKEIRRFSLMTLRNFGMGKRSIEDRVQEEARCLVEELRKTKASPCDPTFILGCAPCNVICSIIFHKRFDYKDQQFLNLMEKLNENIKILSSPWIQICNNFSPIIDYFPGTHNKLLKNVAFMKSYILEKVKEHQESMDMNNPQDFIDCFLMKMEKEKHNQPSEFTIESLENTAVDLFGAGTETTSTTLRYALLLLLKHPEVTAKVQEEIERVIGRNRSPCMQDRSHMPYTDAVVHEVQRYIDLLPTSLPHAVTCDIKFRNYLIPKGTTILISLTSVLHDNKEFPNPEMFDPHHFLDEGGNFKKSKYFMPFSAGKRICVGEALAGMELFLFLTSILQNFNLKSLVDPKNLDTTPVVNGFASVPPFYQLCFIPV
# Cytochrome P450 3A4 (Homo sapiens), sequence (P08684 whole entry, looked up): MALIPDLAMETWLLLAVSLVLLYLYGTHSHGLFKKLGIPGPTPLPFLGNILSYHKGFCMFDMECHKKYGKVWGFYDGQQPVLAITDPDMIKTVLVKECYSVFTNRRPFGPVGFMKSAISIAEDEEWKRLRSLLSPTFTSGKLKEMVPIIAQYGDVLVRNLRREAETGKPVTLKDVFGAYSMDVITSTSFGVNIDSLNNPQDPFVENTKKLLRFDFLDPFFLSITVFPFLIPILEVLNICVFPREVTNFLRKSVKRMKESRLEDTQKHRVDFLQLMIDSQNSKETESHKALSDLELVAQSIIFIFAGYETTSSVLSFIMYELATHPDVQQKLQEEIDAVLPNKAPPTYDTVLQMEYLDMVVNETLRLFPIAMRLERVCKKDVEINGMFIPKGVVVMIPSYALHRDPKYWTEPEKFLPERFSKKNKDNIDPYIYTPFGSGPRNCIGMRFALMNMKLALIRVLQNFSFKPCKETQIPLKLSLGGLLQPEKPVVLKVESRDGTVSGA
# Cytochrome P450 2C19 (Homo sapiens), sequence (P33261 whole entry, looked up): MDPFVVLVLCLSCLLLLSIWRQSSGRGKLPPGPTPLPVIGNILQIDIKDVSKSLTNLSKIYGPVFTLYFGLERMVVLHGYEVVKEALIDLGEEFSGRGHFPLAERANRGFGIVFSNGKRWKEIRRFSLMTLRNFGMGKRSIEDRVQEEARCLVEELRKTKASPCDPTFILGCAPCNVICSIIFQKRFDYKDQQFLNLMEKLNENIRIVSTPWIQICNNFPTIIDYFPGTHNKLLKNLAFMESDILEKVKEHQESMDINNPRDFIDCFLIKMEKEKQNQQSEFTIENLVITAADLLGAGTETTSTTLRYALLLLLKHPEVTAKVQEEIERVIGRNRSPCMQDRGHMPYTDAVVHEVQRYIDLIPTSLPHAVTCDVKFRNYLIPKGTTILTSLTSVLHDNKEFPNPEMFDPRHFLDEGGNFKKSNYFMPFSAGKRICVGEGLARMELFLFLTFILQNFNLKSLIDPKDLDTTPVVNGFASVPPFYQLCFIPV
compound,measurement,setting,value
CC(C)N(C[C@H]1O[C@@H](n2cnc3c(N)ncnc32)[C@H](O)[C@@H]1O)C1CC(CCc2nc3ccc(C(C)(C)C)cc3[nH]2)C1 (some centres undefined),Potency,[1],inactive
COC1C=C([C@@H]2CC=C3[C@@]4(C)C(CC[C@]32C)[C@@]2(C)C=CC(=O)C(C)(C)C2C[C@H]4OC(C)=O)C(=O)O1 (some centres undefined),Potency,[1],inactive
COC1=Cc2c(nc3n(c2=O)C(C)C(=O)NC3(O)C(C)C)OC=C1 (centres undefined),Potency,[1],inactive
CC(=O)O[C@@H]1[C@@H](OC(=O)/C=C/c2ccccc2)[C@H](C)O[C@@H](O[C@H]2[C@@H]3C=CO[C@@H](O[C@@H]4O[C@H](CO)[C@@H](O)[C@H](O)[C@H]4O)[C@@H]3[C@@]3(CO)O[C@@H]23)[C@@H]1OC(C)=O,Potency,[1],inactive
CC1(C)CCCC2(C)C3=C(C(=O)OC3O)C(O)CC12 (centres undefined),Potency,[1],inactive
c1nc(NC2CCCCCC2)c2cc(CNC[C@H]3CCCO3)sc2n1,Potency,[1],inactive
COC(=O)C1=CO[C@@H](O[C@@H]2O[C@H](CO[C@@H]3O[C@H](COC(=O)/C=C/c4ccc(O)cc4)[C@@H](O)[C@H](O)[C@H]3O)[C@@H](O)[C@H](O)[C@H]2O)[C@@H]2C(CO)=CC[C@H]12,Potency,[1],inactive
C=C1CCC2C(C)(C)C(O)CCC2(C)C1CCC(C)CCOC(=O)CCC(=O)O (centres undefined),Potency,[1],inactive
CCn1c2ccccc2c2cc(CNC)ccc21,Potency,[1],inactive
CC1=C(/C=C/C(C)=C/C=C/C(C)=C/CO)C(C)(C)CCC1,outcome,[2],inactive
same,Potency,[3],14.1 µM (active)
same,outcome,[4],inactive
same,max response,[5],0.358%
same,outcome,[6],inactive
CCOC(=O)[C@H](CCc1ccccc1)CC1(C(=O)N[C@H]2CCc3ccccc3N(CC(=O)O)C2=O)CCCC1,Potency,[1],inactive
Clc1ccc(CN[C@H]2CCN(c3ncc(Br)cn3)C2)c(Cl)c1,Potency,[1],inactive
COc1cc(/C=C/C(=O)OC2CC(OC(C)=O)C(OC(C)=O)C3C2CCC2C(=O)OC(c4ccoc4)CC23C)ccc1O[C@@H]1O[C@H](CO)[C@@H](O)[C@H](O)[C@H]1O (some centres undefined),Potency,[1],inactive
C=C1CC[C@H]2[C@@H](/C=C(\C)C(=O)[C@@]3(OC(C)=O)C[C@H](C)[C@H](OC(C)=O)[C@@H]3[C@H]1OC(C)=O)C2(C)C,Potency,[1],inactive
COc1cc(C2c3cc(O)c(OC)cc3CC(CO)C2CO)ccc1O (centres undefined),Potency,[1],inactive
O=C(O[C@H]1[C@@H]2C[C@@H]3OC[C@@](O)([C@H]2[C@H](O[C@@H]2O[C@H](CO)[C@@H](O)[C@H](O)[C@H]2O)O3)[C@@H]1O)c1ccccc1,Potency,[1],inactive
CC(C)(O)/C=C1/C(=O)C(C)(C)C(=O)C(C)(C)C1(O)O[C@@H]1O[C@H](COC(=O)c2cc(O)c(O)c(O)c2)[C@@H](O)[C@H](O)[C@H]1O (some centres undefined),Potency,[1],inactive
CC1=CCC(C(C)(C)O)CC1 (centres undefined),outcome,[7],inactive
same,outcome,[2],inactive
same,Potency,[8],3.55 µM (active)
same,outcome,[4],inactive
same,max response,[5],-0.821%
same,outcome,[6],inactive
same,outcome,[9],inactive
Cn1c(=O)cc(N2CCCC(N)C2)n(Cc2ccccc2C#N)c1=O (centres undefined),Potency,[1],inactive
